Measured values: the supplement of paper PMC6555819

Assays:
Assay in all cases: PBM binding z-score (relative to random genomic background probes); higher = stronger binding; sequences stand for … in GC…GCGATTGACAGCGTAGAATGAAGG
[1] = system: FXR:RXRa (NR concentration 270 nM, RXRa partner concentration 90 nM)
Summary of the method: (§1)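 Binding buffer was PBS pH 7.4 with 2% milk, 0.02% Triton X-100, 1 mM DTT, 0.2 mg/mL BSA and 0.4 mg/ml salmon testes DNA. In it, ligand-free nuclear receptor dimers were incubated 1 h on custom Agilent 4×180K protein-binding microarrays carrying double-stranded probes. Antibodies against each partner (one per run) detected binding, and z-scores were calculated against random background probes after regression normalization of scanned fluorescence.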

[2] = system: LXRa:RXRa (NR concentration 270 nM, RXRa partner concentration 90 nM)
Summary of the method: as §1

[3] = system: LXRa homodimer (NR concentration 270 nM)
Summary of the method: as §1

[4] = system: LXRb:RXRa (NR concentration 270 nM, RXRa partner concentration 90 nM)
Summary of the method: as §1

[5] = system: LXRb homodimer (NR concentration 270 nM)
Summary of the method: as §1

[6] = system: PPARa:RXRa (NR concentration 270 nM, RXRa partner concentration 90 nM)
Summary of the method: as §1

[7] = system: PPARg:RXRa (NR concentration 180 nM, RXRa partner concentration 90 nM)
Summary of the method: as §1

[8] = system: PPARg:RXRa 270nM:90nM, anti-RXR (NR concentration 270 nM, RXRa partner concentration 90 nM)
Summary of the method: as §1

[9] = system: PPARg:RXRa 30nM:10nM, anti-RXR (NR concentration 30 nM, RXRa partner concentration 10 nM)
Summary of the method: as §1

[10] = system: PPARg:RXRa 90nM:30nM, anti-RXR (NR concentration 90 nM, RXRa partner concentration 30 nM)
Summary of the method: as §1

Sequence | PBM binding z-score [1] | PBM binding z-score [2] | PBM binding z-score [3] | PBM binding z-score [4] | PBM binding z-score [5] | PBM binding z-score [6] | PBM binding z-score [7] | PBM binding z-score [8] | PBM binding z-score [9] | PBM binding z-score [10]
AGACTGAGGTTATACGTAGATCAGGGAAGAAAGT | 1.99 | 2 | 0.184 | 1.55 | -0.196 | 2.58 | 0.936 | 0.937 | 0.367 | 0.756
ATACCAAGGCGATCGTGAGGTCGTTGATACTAAC | 0.659 | 0.195 | 0.46 | 0.571 | -0.375 | 0.703 | 0.16 | -0.337 | -0.383 | -0.191
AGAACGAGGGCACGCGGAGTTGATAGCAGAGTAG | 0.925 | 0.696 | -0.442 | 0.259 | -1.01 | 2.58 | 2.36 | 1.91 | 0.448 | 1.26
AGTCAAAGTGCACTAGGTAACGTAAGATTCAGCT | -0.308 | -0.0298 | -0.372 | -0.0247 | -0.424 | 1.85 | 3.36 | 3.28 | 1.04 | 1.89
GTACCAAGGTGAATCGGTCGTTGATGAGTAGGCG | 0.346 | 0.0414 | -0.326 | -0.181 | -0.693 | 1.05 | 0.567 | 0.624 | -0.427 | 0.0488
CCTTACGGCTCACTGACAGGTTATAGCATTTGGA | 0.367 | 0.347 | 0.304 | 0.294 | -0.0562 | 0.311 | 0.426 | -0.0307 | 0.448 | 0.0518
TCTCGGAGGACACGAAAGGTCAGGGCTCGACATC | 3.31 | 3.84 | 3.08 | 3.5 | 0.0689 | 3.95 | 1.6 | 2.91 | 2.57 | 2.76
TTACCAAGGTGAGCTGTGGTCGTTGATCCAACTC | 0.0539 | -0.153 | -0.583 | -0.347 | -1.27 | 0.301 | -0.403 | 0.0963 | -0.507 | 0.106
CCTACTGGGCCAAAAAGGTCATTGACGCCGATAA | 3.87 | 4.62 | 2.87 | 4.33 | 0.108 | 4.61 | 3.21 | 4.25 | 1.8 | 3.54
CGGCCTAGGTCAGGGCCAGTATAGGAGGAACGTT | 1.39 | 0.731 | -0.463 | 0.402 | -1.29 | 1.83 | 0.691 | 0.462 | -0.446 | 0.244
CCGACTGGGGCAAGGTAACCATAACGCACAGCCA | -0.249 | -0.173 | -0.437 | -0.227 | -0.817 | 0.552 | 1.47 | 1.14 | -0.222 | 0.712
AGTCAAAGTTCACTAGGTAACGCAAGATTCAGCT | 5.26 | 4.86 | 2.69 | 2.93 | 0.956 | 4.83 | 7.22 | 6.82 | 3.62 | 6.03
ACAGACAGGTGAGTGAAGGTAAATCAGCTGGACG | 0.263 | -0.325 | -0.654 | -0.138 | -0.427 | -0.1 | 0.739 | -0.481 | -0.0948 | -0.384
ATCTCTAGGTAACCACGTTCAGTGAATGCCGAAC | -0.0584 | -0.141 | 0.335 | -0.0295 | 0.814 | 0.308 | 0.571 | 0.503 | 0.0771 | 0.0954
CCTGCTAGGTCATGGTCAGCTTATCTACAGTATG | 3.54 | 2.53 | 0.0847 | 1.71 | -0.512 | 3.19 | 2.2 | 2.64 | 0.566 | 1.77
TCTCGGAGGACACGAAGGTCCGAGCTTTCCAGAG | 0.324 | -0.29 | -0.723 | -0.734 | -1.4 | 0.0732 | -0.408 | 0.645 | 1.71 | 1.12
TCTGCTAGGTCAGTTGGTCAGCTGACGAGCTGCC | 0.985 | 0.585 | -0.512 | 0.147 | 0.278 | 1.34 | 0.32 | 1.68 | 1.08 | 0.992
CCTCGGAGGACAACAGGAGGTCAGACCTGCCAGA | 0.836 | 2.12 | 2.37 | 1.52 | -0.492 | 1.96 | 0.605 | 0.0936 | -0.634 | -0.359
GCATAAAGGTAATACAAGGTGAAAGTCCGATTGT | 0.963 | 4.21 | 0.396 | 1.65 | -0.394 | 2.06 | 0.943 | 1.72 | 0.61 | 0.948
GCTTACGGGTCAACGGTTATAGCATGAATAGAAT | 5.44 | 3.55 | -0.033 | 3.68 | -0.198 | 5.55 | 6.07 | 5.8 | 3.19 | 5.2
CCTAGCAGGCCAATCTGGGTCACTCATGGCTTGA | 0.761 | 0.933 | -0.409 | 0.376 | -1.09 | 2.62 | 1.75 | 1.93 | 0.0126 | 0.944
TGAATTAGGTTATAAGATCAGGGAACGTTGCAAA | 0.295 | 0.216 | -0.00025 | 0.474 | 0.221 | 1.97 | 2.18 | 3.06 | 1.96 | 2.45
TCTAGCAGGCCAGAGCGTCACTCAAGAGGTACGG | -0.546 | -0.726 | -0.841 | -1.08 | -1.75 | -0.0685 | 0.266 | 0.612 | 1.11 | 0.674
ACTATTAGTTGAGACGAGGGCAACCCATAGGTTG | 0.567 | -0.017 | -0.102 | 0.0689 | 0.34 | 0.296 | 0.846 | 0.162 | 0.398 | 0.326
ACTAGCAGGCCAAGTGTCACTCAAGATTAGTCCG | -0.202 | -0.345 | -0.396 | -0.372 | -0.742 | 1.37 | 1.95 | 3.56 | 1.36 | 2.95
